{"source": "ChEMBL document CHEMBL3988442", "about": "“University of Dundee, Small-Polar-MMV Screening Library” (2021)", "note": "Hit rate of the full screen: of about 48,000 compounds, about 13,000 (27%) showed an effect of 50% or more. The list shows a part of the results."}
{"test_system": "Wolbachia pipientis", "assay": "Anti-Wolbachia Cell-Based Screen", "type": "functional", "set-up": "scale not given: in the data most compounds retested in dose-response had high values", "conditions": "5 µM", "units": {"Percent Effect": "%"}}
{"smiles": "O=C(Nc1nncs1)c1ccc(O)nc1", "Percent Effect": -7.078}
{"smiles": "CCCN(CCC)CCNc1c(-c2ccccc2)c(=O)c1=O", "Percent Effect": 97.32}
{"smiles": "CC(C)=Cc1c(-c2ccccc2)ncn1CCS(C)(=O)=O", "Percent Effect": -13.72}
{"smiles": "O=C(CCc1ccccn1)N1CCCN(C(=O)CC2CCCC2)CC1", "Percent Effect": 129.1}
{"smiles": "CCc1nnc2n1CCN(C(=O)c1cc3ccc(C)cc3[nH]1)C2", "Percent Effect": 95.03}
{"smiles": "CC(C)C(=O)N1CCc2onc(C(=O)NCCN(C)C)c2C1.O=C(O)C(F)(F)F", "Percent Effect": 7.945}
{"smiles": "Cn1cc(-c2cccc(CNC(=O)N3CCC[C@@H]3CO)c2)cn1", "Percent Effect": -23.52}
{"smiles": "COc1ccc(-c2nc(CN3CCOCS3(=O)=O)c(C)o2)cc1", "Percent Effect": 1.396}
{"smiles": "O=C(Nc1ccccc1)N1CCn2c(nnc2C2CCNCC2)C1", "Percent Effect": 105.9}
{"smiles": "Cc1ccc(C(=O)NCCC2CCN(C)CC2)cc1N(C)S(C)(=O)=O", "Percent Effect": -13.52}
{"smiles": "Fc1cccc(N2CCOC3(CCCN(c4cnccn4)C3)C2)c1", "note": "(stereo not given)", "Percent Effect": 11.27}
{"smiles": "N#Cc1ccc(CN2CCCC3(Cc4ccccc4CNC3=O)C2)cc1", "note": "(stereo not given)", "Percent Effect": 129.6}
{"smiles": "CC(C)(C)c1n[nH]c(C2CN(Cc3ncc[nH]3)CCO2)n1", "note": "(stereo not given)", "Percent Effect": -4.416}
{"smiles": "O=C(c1cnc2n1CCCC2)N1CCCC1", "Percent Effect": 17.49}
{"smiles": "CCOCC1COCCC12CCN(C(=O)C1=CCCCC1)CC2", "note": "(stereo not given)", "Percent Effect": 5.493}
{"smiles": "CC(Cn1cccn1)NC(=O)Nc1cccnc1", "note": "(stereo not given)", "Percent Effect": -4.722}
{"smiles": "Cc1cc(CNC(=O)COc2ccccc2F)c(C)o1", "Percent Effect": 7.15}
{"smiles": "CCc1nnc(CN2CCC3(CC2)Nc2ccccc2NC3=O)o1", "Percent Effect": 8.139}
{"smiles": "Cc1ncncc1C(=O)N1CCCN(Cc2cnn(C(C)C)c2)CC1", "Percent Effect": -23.75}
{"smiles": "CN(C)C(=O)C1CCC2(CCN(C(=O)Nc3ccccc3)CC2)O1", "note": "(stereo not given)", "Percent Effect": 111.7}
{"smiles": "COCCN(C)CCN1CC2(CCN(C3CCOCC3)CC2)OC1=O", "Percent Effect": -18.87}
{"smiles": "CSCc1noc(Cn2ccc3ccccc3c2=O)n1", "Percent Effect": 6.504}
{"smiles": "O=C(O)C(F)(F)F.O=C(c1cc[nH]n1)N1CC[C@@H]2CN(Cc3ccccc3)S(=O)(=O)[C@@H]2CC1", "Percent Effect": -14}
{"smiles": "N#Cc1ccccc1CN1CCCCC1Cn1cncn1", "note": "(stereo not given)", "Percent Effect": 7.073}
{"smiles": "CC(O)CN1CCC(CNCc2ccc(C#N)cc2)CC1", "note": "(stereo not given)", "Percent Effect": 2.816}
{"smiles": "CS(=O)(=O)N1CCO[C@H]2[C@@H](Oc3ncccc3F)CC[C@@H]21.O=C(O)C(F)(F)F", "Percent Effect": 100.8}
{"smiles": "Cc1cnn(C2CCCN(C(=O)c3ccc4c(c3)CCC4)C2)c1", "note": "(stereo not given)", "Percent Effect": 100.4}
{"smiles": "Cc1cnc(N2CCCC(c3ccccc3)C2)nc1-c1ccnn1C", "note": "(stereo not given)", "Percent Effect": -17.82}
{"smiles": "CCc1ccccc1OC1CN(C(=O)c2ccnc(OC)c2)C1", "Percent Effect": -7.047}
{"smiles": "Cc1cncc(C(=O)N2CC[C@@H]3[C@H]2CCC(=O)N3CCN(C)C)c1.O=C(O)C(F)(F)F.O=C(O)C(F)(F)F", "Percent Effect": -10.7}
{"smiles": "COCc1nc(CNC2CCSC2)no1", "note": "(stereo not given)", "Percent Effect": -14.23}
{"smiles": "Cn1ccnc1C1CCCN(C(=O)c2ccc3nccnc3c2)C1", "note": "(stereo not given)", "Percent Effect": 95.06}
{"smiles": "CC(C)N1[C@H](Cn2cncn2)C[C@@H]2CN(Cc3cccs3)CC[C@@H]21.O=C(O)C(F)(F)F", "Percent Effect": 3.978}
{"smiles": "O=C(Nc1c(N2CCCC2)cccc1N1CCCC1)c1ccccn1", "Percent Effect": -1.766}
{"smiles": "CC(=O)NCCNC(=O)NCC1Cc2ccccc2O1", "note": "(stereo not given)", "Percent Effect": 101.6}
{"smiles": "c1nc2c(c(C3CCOC3)n1)CCN(Cc1ccoc1)CC2", "note": "(stereo not given)", "Percent Effect": 7.2}
{"smiles": "CN(C)C(=O)COCc1nnc2n1CCN(Cc1ccsc1)C2.O=C(O)C(F)(F)F", "Percent Effect": 3.675}
{"smiles": "CSc1ccc(NCC(=O)NCC(=O)N2CCCC2)cc1F", "Percent Effect": -3.658}
{"smiles": "O=C(NCCC1CCCO1)c1ccccc1N1CCOCC1", "note": "(stereo not given)", "Percent Effect": -10.37}
{"smiles": "CCN(CC)c1nc2sc(C(=O)NC(C)(C)C(=O)OC)cc2s1", "Percent Effect": 3.402}
{"smiles": "CNC(=O)[C@@]12CCC3(CCN(C(C)=O)CC3)[C@@H]1CN(S(C)(=O)=O)C2", "Percent Effect": -0.1611}
{"smiles": "CCOC(=O)C1CCCN(Cc2c[nH]nc2-c2cc3ccccc3o2)C1", "note": "(stereo not given)", "Percent Effect": -24.88}
{"smiles": "COCCN1CCC(CN(CC2CCCO2)C(=O)Cc2cccs2)CC1", "note": "(stereo not given)", "Percent Effect": 153.6}
{"smiles": "CN(C)c1ncc(NC(=O)c2cccc(Nc3cnn(C)c3)c2)cn1", "Percent Effect": -2.232}
{"smiles": "COc1cc2cc(C(=O)N[C@@H](C)C(=O)O)n(C)c2c(OC)c1OC", "Percent Effect": 6.023}
{"smiles": "Cc1ccc(C(=O)N2CCC(C(F)(F)F)CC2)cc1N1CCNC1=O", "Percent Effect": 18.95}
{"smiles": "O=S(=O)(Cc1ccccc1F)NC(CO)c1ccco1", "note": "(stereo not given)", "Percent Effect": 6.014}
{"smiles": "Cc1ccc(CC2COCCN(S(=O)(=O)c3ccccc3)C2)nc1", "note": "(stereo not given)", "Percent Effect": 86.08}
{"smiles": "O=C(c1ccc(O)nc1)N1CCN(C(=O)c2ccc(F)c(F)c2)CC1", "Percent Effect": -0.8885}
{"smiles": "O=c1c(-c2ccnc(N3CCC[C@H]3CO)n2)cnc2sccn12", "Percent Effect": 102.3}
{"smiles": "Cc1cc2nc(CO[C@H]3CN(CC4CC4)C[C@H]3F)[nH]c2cc1C", "Percent Effect": -2.135}
{"smiles": "COC(=O)c1ccc(N2CCN(CCS(C)(=O)=O)C(C)C2)cc1", "note": "(stereo not given)", "Percent Effect": 130.9}
{"smiles": "Cn1ccnc1CN1CCC2(CC1)COC2.O=C(O)C(F)(F)F", "Percent Effect": 97.83}
{"smiles": "CC(C)Cc1noc(CN2CCCC(Cn3cncn3)C2)n1", "note": "(stereo not given)", "Percent Effect": 3.537}
{"smiles": "Cc1ccsc1C(=O)NCC1COCc2c(C)nnn2C1", "note": "(stereo not given)", "Percent Effect": -4.017}
{"smiles": "CC(C)CC(=O)N1CC(=O)N(Cc2ccco2)CC(O)C1", "note": "(stereo not given)", "Percent Effect": 81.13}
{"smiles": "Cc1n[nH]c(SCC(=O)NC(c2ccncc2)C(C)C)n1", "note": "(stereo not given)", "Percent Effect": 1.831}
{"smiles": "Cc1nc(C)c(C(=O)N2CCC(Nc3cccnc3)CC2)s1", "Percent Effect": 6.028}
{"smiles": "O=C1N(CCCc2ccccc2)CCCC12CCN(C(CO)CO)C2", "note": "(stereo not given)", "Percent Effect": 4.777}
{"smiles": "Cc1nc(NC(=O)c2nn(-c3ccc(F)cc3C)cc2O)n[nH]1", "Percent Effect": 158.1}
{"smiles": "O=C(NCc1sc2ccccc2c1Cl)c1cc2n(n1)CCNC2", "Percent Effect": 92.76}
{"smiles": "Cc1cnn(-c2ccc(S(=O)(=O)N(C)CC(C)(CO)CO)cc2F)c1", "Percent Effect": -2.822}
{"smiles": "CC(NCc1cccn1C)c1noc(-c2ccc(Cl)cc2)n1", "note": "(stereo not given)", "Percent Effect": -2.056}
{"smiles": "CCC[C@@H]1CN(C(=O)c2ccccc2C(C)=O)C[C@H]1N(C)C", "Percent Effect": 5.199}
{"smiles": "CSCCC(NC(N)=O)C(=O)NCc1ccc(-n2cccn2)cc1", "note": "(stereo not given)", "Percent Effect": -16.66}
{"smiles": "CC(C)(C)c1nc(CN(Cc2cccs2)C2CCS(=O)(=O)C2)no1", "note": "(stereo not given)", "Percent Effect": 9.766}
{"smiles": "O=C(COCC1CC1)NCC(c1ccccc1)N1CCc2sccc2C1", "note": "(stereo not given)", "Percent Effect": 1.717}
{"smiles": "COc1ccc(OCC(=O)NS(=O)(=O)c2ccc(Cl)s2)cc1", "Percent Effect": 9.961}
{"smiles": "N#Cc1ccc(C(=O)N2CCC(c3ncc[nH]3)CC2)cn1", "Percent Effect": 118.6}
{"smiles": "O=C(CCC(F)(F)F)NCC1CCCS1", "note": "(stereo not given)", "Percent Effect": -25.1}
{"smiles": "Cc1cccc(C)c1OC1CN(C(=O)C2CCN(C(=O)N(C)C)CC2)C1", "Percent Effect": -8.295}
{"smiles": "CC(NC(=O)NCCCn1cncn1)c1ccc2c(c1)OCCO2", "note": "(stereo not given)", "Percent Effect": 5.809}
{"smiles": "O=C1CO[C@@H]2CN(C(=O)CCc3ccccc3)C[C@H]2N1", "Percent Effect": -22.36}
{"smiles": "CCNC(=O)[C@@H]1CCCN1C(=O)c1cccc(CCC(C)(C)O)c1", "Percent Effect": 104.5}
{"smiles": "Cc1nccn1C1CCCN(C(=O)c2ccc3c(c2)CCC3)C1", "note": "(stereo not given)", "Percent Effect": 108.9}
{"smiles": "CCN(CC)C(=O)CCNC(=O)N(C)Cc1ccc(SC)c(OC)c1", "Percent Effect": 28.83}
{"smiles": "CCn1cc(S(=O)(=O)N2CCCSc3ccccc32)cn1", "Percent Effect": -3.262}
{"smiles": "CC(C)NC(=O)c1noc2c1CN(Cc1cnn(C)c1)CC2", "Percent Effect": 212.5}
{"smiles": "CS(=O)(=O)N1CCCC12CCN(Cc1nccs1)CC2.O=C(O)C(F)(F)F", "Percent Effect": -14.48}
{"smiles": "CCCN1CCc2[nH]cnc2C12CCN(C(=O)Cn1ccnc1C)CC2", "Percent Effect": -4.185}
{"smiles": "Cc1cc(C(=O)NCC2(N(C)C)CCCC2)c(C)n1-c1cccnc1", "Percent Effect": 3.224}
{"smiles": "CSCCC(NC(=O)c1nc(SC)ncc1Cl)C(=O)O", "note": "(stereo not given)", "Percent Effect": 130.6}
{"smiles": "CCOc1cccc(C(C)NCc2ccc(OC)c(OC)c2OC)c1", "note": "(stereo not given)", "Percent Effect": 2.292}
{"smiles": "Cc1cnc(N2C[C@@H]3[C@@H](C2)OCC(=O)N3CC2CC2)nc1", "Percent Effect": 5.534}
{"smiles": "COC(=O)c1ccc(N2CCN(CC(=O)NC(N)=O)C(C)C2)cc1", "note": "(stereo not given)", "Percent Effect": 126.9}
{"smiles": "COc1cccc2cc(CNCc3ccc(N4CCCC4)nc3)oc12", "Percent Effect": 106.9}
{"smiles": "CC(C)Nc1nc2c(s1)C(=O)CN(C(=O)NCc1ccccc1)C2", "Percent Effect": 95.64}
{"smiles": "COc1ccccc1OCc1cc(C(=O)N2CC(O)C2)n[nH]1", "Percent Effect": -12.52}
{"smiles": "CCOCCCNC(=O)c1nc2c(s1)CCCN2c1ccc(C)nn1.O=C(O)C(F)(F)F", "Percent Effect": -5.598}
{"smiles": "CCc1nc(C)c(CN2CCOC(CCCC(C)C)C2)[nH]1", "note": "(stereo not given)", "Percent Effect": -5.664}
{"smiles": "N#Cc1cn(C2CC2)c(=O)n(Cc2cc(-c3cccs3)on2)c1=O", "Percent Effect": 15.09}
{"smiles": "Cn1nc2c(cc1=O)CN(CC1CCCCO1)CC2", "note": "(stereo not given)", "Percent Effect": 1.26}
{"smiles": "COCc1ccc(OC)c(CNC2CCCNC2=O)c1", "note": "(stereo not given)", "Percent Effect": 133.5}
{"smiles": "O=C(CCNS(=O)(=O)c1ccccc1)NCc1ccoc1", "Percent Effect": -4.508}
{"smiles": "CC(=O)N1CCC2(CC1)CN(CC(C)C)CC21CCNC1=O.O=C(O)C(F)(F)F", "note": "(stereo not given)", "Percent Effect": -42.64}
